This note sets out measurements from PubChem BioAssay (NCATS).

Structures are written as SMILES. Records with an inconclusive call do not appear. Values without a mark were called inactive. Active and inactive are the calls of the source. Calls come from the whole dose curve; as a rule, active = well fitted inhibition curve with a large enough effect; inconclusive = small, poorly fitted or top-dose-only effect; inactive = flat fitted curve, though single readings scatter.

The test system of assay [1] is HEK293. The assay can be described thus: Cytotoxic Profiling of Annotated Libraries Using Quantitative High-Throughput Screening (AID 1296008). Note: potency is the fitted concentration of half-maximal effect. The following applies: Five cell lines viability, CellTiter-Glo ATP luminescence, 48-72 h; max response: active compounds read low. Put shortly:
(§1)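 Cells exposed to compounds for 48 or 72 hr at 37 degrees Celsius. Viability read as ATP-coupled luminescence with CellTiter-Glo after 10 min at room temperature.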

For assay [2], the system named is HaCat. The assay is described as above. The conditions noted are these: Five cell lines viability, CellTiter-Glo ATP luminescence, 48-72 h; max response: active compounds read low. Put shortly:
as §1

In assay [3] the test system is KB-3-1. The description is as above. The following applies: Five cell lines viability, CellTiter-Glo ATP luminescence, 48-72 h; max response: active compounds read low. Put shortly:
as §1

Assay [4] relates to NIH3T3. Described as above. The following applies: Five cell lines viability, CellTiter-Glo ATP luminescence, 48-72 h; max response: active compounds read low. Put shortly:
as §1
(In ATP-based viability assays light output follows the ATP content of the culture.)

Assay [5] deals with MCC-13. The assay can be described thus: qHTS assay to identify novel small-molecules to repurpose for Merkel cell carcinoma treatment (AID 1296009). The conditions noted are these: MCC and control cell lines, CellTiter-Glo viability, 72 h; series mostly up to 46 µM. Put shortly: (§2)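 Cells were treated for 72 hr at 37 degree celsius with compounds in 8- or 11-point dose response. Viability was read by CellTiter-Glo luminescence, normalized to no-cell (cytotoxicity) and DMSO controls.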
A general note: qHTS replaces the single test concentration by a dilution series.

For assay [6], the system named is MCC-26. The assay is described as above. The conditions noted are these: MCC and control cell lines, CellTiter-Glo viability, 72 h; series mostly up to 46 µM. Put shortly:
as §2

Assay [7] has as its system HACAT. The description is as above. The conditions noted are these: MCC and control cell lines, CellTiter-Glo viability, 72 h; at 44.8 µM (top of the series) unless noted. In outline:
as §2

The subject of assay [8] is MKL-1. Described as above. The following applies: MCC and control cell lines, CellTiter-Glo viability, 72 h; series mostly up to 46 µM. Put shortly: as §2
In assay [9] the test system is MKL-2. The description is as above. The following applies: MCC and control cell lines, CellTiter-Glo viability, 72 h; series mostly up to 46 µM. In outline:
as §2

Assay [10] deals with HEK293T. The assay is described as above. The conditions noted are these: MCC and control cell lines, CellTiter-Glo viability, 72 h; at 44.8 µM (top of the series) unless noted. In outline: as §2
% is set by controls: 0 for no effect and ±100 for the full control effect.
Note: nearly all actives have a fitted effect of over 60% in size.

As to `COc1cc(C(=O)OCCCN2CCCN(CCCOC(=O)c3cc(OC)c(OC)c(OC)c3)CC2)cc(OC)c1OC`, in [1], the Potency is 21.1 µM (active). Moreover, the max response is 3.13% in assay [2], -1.09% in [3] and -3.19% in assay [4]. The Potency result in assay [5] and in assay [6] was “inactive” each time.

For `CNC1(C)C2CCC(C2)C1(C)C` (stereo unspecified), the results for the max response in assay [1] and in [3] were -9.06% and 0.165%, respectively. The call in assay [2], in [4] and in [7] was inactive. Besides, the Potency result in assay [5], in assay [6], in [8] and in assay [9] was “inactive” throughout.

For the compound `CCCNC(C)C(=O)Nc1ccccc1C` (stereo unspecified), the results for the max response in assay [1], in assay [3] and in assay [4] were 1.1%, 7.86% and -0.782%, respectively. For the same compound, the compound was called inactive in assay [2] and in [7]. Also, the Potency entry in assay [5], in [6], in assay [8] and in assay [9] was “inactive” each time.

For `CC(C)NNC(=O)c1ccncc1`, the max response in [1] is -10.4%; in assay [3] it was -1.28%. Moreover, the compound was classed as inactive in [2], in [4] and in [7]. The Potency result in assay [5], in assay [6], in assay [8] and in assay [9] was “inactive” each time.

As to `NCCCNCCSP(=O)(O)O`, the max response is -18.5% in assay [1] and -4.63% in assay [3]. For the same compound, the compound was classed as inactive in assay [2] and in assay [4]. The outcome in assay [7] was “inactive [at 9.27 µM]”. For the same compound, the activity change, negative = cytotoxicity in assay [5] is 18.6% [at 9.22 µM]; in assay [6], 11.5% [at 9.22 µM]; in [8], 15.3% [at 9.22 µM]; in [9] it was 7.98% [at 9.22 µM].

Take `NC(=O)c1ncn([C@@H]2O[C@H](CO)[C@@H](O)[C@H]2O)c1O`: the max response was 3.19% in [1], 8.08% in assay [3] and -1.25% in [4]. Also, the result in assay [2] and in assay [7] was inactive. For the same compound, the Potency entry in assay [5], in assay [6], in [8] and in assay [9] was “inactive” in each case.

Consider `NC/C=C/C(=O)O`, for which the outcome in [1], in assay [2], in assay [7] and in assay [10] was inactive. Also, the figures for the max response in [3] and in assay [4] were 3.52% and -7.89%, respectively. Also, the Potency result in assay [5], in assay [6], in assay [8] and in [9] was “inactive” in each case.

`NC(=O)N1c2ccccc2C=Cc2ccccc21`: the max response is 2.7% in assay [1], -8.83% in assay [2], -5.38% in [3] and 2.27% in [4]. In addition, the Potency entry in assay [5], in assay [6] and in assay [9] was “inactive” in each case.

`CN/C(=C\[N+](=O)[O-])NCCSCc1ccc(CN(C)C)o1`: the max response was 0.484% in [1], 15% in [3] and -4.45% in [4]. The compound was classed as inactive in assay [2] and in assay [7]. Further, the Potency result in [5], in assay [6] and in [9] was “inactive” in each case.

Take `O=C(CCNNC(=O)c1ccncc1)NCc1ccccc1`: the max response in assay [1] was -20%; in [2], -22%; in assay [3], 4.64%; in [4] it was -21.8%. For the same compound, the Potency result in [5], in [6], in assay [8] and in assay [9] was “inactive” throughout.

With `C[N+](C)(C)CCOC(=O)CCC(=O)OCC[N+](C)(C)C`, the max response is 4.43% in [1] and 1.17% in [3]. Further, the call in [2], in assay [4] and in assay [7] was inactive. For the same compound, the Potency entry in assay [5], in [6], in assay [8] and in assay [9] was “inactive” in each case.

As for `Cc1scc2c1N(C(=O)CN1CCN(C)CC1)c1ccccc1NC2=O`, the max response in assay [1] was -0.369%; in assay [3], 6.97%; in assay [4], -7.24%. Besides, the outcome in [2] and in assay [7] was inactive. Further, the Potency entry in assay [5], in [6] and in assay [9] was “inactive” throughout.

Turning to `CCN(CC)CCNC(=O)c1cc(S(C)(=O)=O)ccc1OC`, the max response in assay [1] is -8.18%; in assay [2], -0.825%; in assay [3], 6.27%; in assay [4], -1.98%. Further, the Potency entry in assay [5], in assay [6] and in assay [9] was “inactive” each time.

In the case of `CN(C)C(=O)Oc1cccc([N+](C)(C)C)c1`, the call in assay [1], in assay [2], in [7] and in [10] was inactive. In addition, the values for the max response in assay [3] and in assay [4] were 3.68% and 1.77%, respectively. Moreover, the Potency entry in assay [5], in assay [6] and in assay [9] was “inactive” throughout.

`CC(C)[N+](C)(CCOC(=O)C1c2ccccc2Oc2ccccc21)C(C)C`: the max response in assay [1] was -1.62%; in assay [2], -8.6%; in [3], -0.425%. In addition, the call in assay [4] was inactive. Also, the Potency entry in assay [5] and in assay [6] was “inactive” in each case.

Take `CC(=O)Oc1cc(C(C)C)c(OCCN(C)C)cc1C`: the call in assay [1], in [4] and in assay [10] was inactive. Besides, the max response was 3.27% in [2] and 3.97% in assay [3]. Besides, the Potency entry in assay [5], in [6], in assay [8] and in [9] was “inactive” in each case.

Turning to `CCN(CC)CC(=O)Nc1c(C)cccc1C`, the max response in assay [1] was -14.5%; in assay [2], -2.67%; in assay [3] it was -0.324%. The compound was called inactive in assay [4]. The Potency result in assay [5], in assay [6], in assay [8] and in assay [9] was “inactive” in each case.

In the case of `CO[C@@]1(NC(=O)CSCC#N)C(=O)N2C(C(=O)O)=C(CSc3nnnn3C)CS[C@@H]21`, the max response was -2.42% in assay [1], 1.86% in assay [3] and -0.696% in assay [4]. Besides, the compound was called inactive in [2] and in assay [7]. For the same compound, the Potency result in assay [5] and in assay [6] was “inactive” throughout.

`CCN1CCc2nc(N)oc2CC1`: the result in [1], in [2], in [7] and in assay [10] was inactive. In addition, the max response in [3] is 2.16%; in assay [4] it was -2.66%. In addition, the Potency entry in [5], in assay [6] and in assay [9] was “inactive” throughout.

Regarding `NC(Cc1ccc(Cl)cc1)C(=O)O` (stereo unspecified), the compound was classed as inactive in assay [1] and in assay [2]. For the same compound, the max response in [3] is -13.5%; in assay [4] it was 4.7%. Further, the outcome in assay [7] and in assay [10] was “inactive [at 0.588 µM]” each time. Besides, the activity change, negative = cytotoxicity is 20.3% [at 0.597 µM] in assay [5], 17.1% [at 0.597 µM] in assay [6], 8.15% [at 0.597 µM] in assay [8] and 20% [at 0.597 µM] in assay [9].
